Results filed as inconclusive are left out. Activity calls are given as the source filed them. Unless noted, calls come from the whole dose curve; as a rule, active = well fitted curve in the direction sought with a large enough effect; inconclusive = small, poorly fitted or top-dose-only effect, or another doubt; inactive = no such curve, though single readings can be large; an effect the other way counts as inactive or inconclusive. Bridge positions count the residues as written; N and C are the ends. Square brackets hold non-standard residues; d marks the D form. Peptide text beside a SMILES is read from it. * marks the point of attachment. ξ: configuration not given here. ξDab(CH2SO3H) = NC(CCNCS(=O)(=O)O)C(=O)O; Heptanoyl(6-Me) = CC(C)CCCCC(=O)*; Dab = NCC[CH](N)C(=O)O
Experiments:
[1] = biological target: Cytochrome P450 3A4 (Homo sapiens) (UniProt P08684); assay: qHTS Assay for Inhibitors and Substrates of Cytochrome P450 3A4 (AID 884); note: % is set by controls: 0 for no effect and ±100 for the full control effect; nearly all actives have a fitted effect of over 50% in size
In short: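 20 nM human CYP3A4 with 25 uM Luciferin-PPXE (at KM) in 200 mM KPO4, preincubated 10 min with compound; NADPH regeneration started a 60 min RT reaction. Luciferin detected by luminescence, normalized to 57 uM ketoconazole as full inhibition.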

[2] = Confirmation and Secondary Assay for Modulators of Hemoglobin Beta Chain Splicing at IVS2 654 locus (AID 910);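 note: per-well total GFP intensity by laser scanning cytometry after 2-day treatment; % of control where 0% means no effect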
In short: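 HeLa cells stably carrying EGFP interrupted by mutant beta-globin IVS2-654 intron (CMV-driven) were treated with compound for 2 days at 37C; corrected splicing was scored as total peak GFP intensity per well (488 nm excitation, 500-520 nm emission).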

[3] = Confirmation and Secondary Assay for Modulators of Hemoglobin Beta Chain Splicing at IVS2 705 locus (AID 930);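 note: HeLa cells stably expressing the EGFP-705 splicing reporter; GFP fluorescence per well restored by corrected splicing of the IVS2-705 intron in EGFP; % of control where 0% means no effect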
In short: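 HeLa IVS2-705 EGFP reporter cells, 500/well, compound 2 d at 37C; correct splicing yields fluorescent EGFP. Control: 500 nM antisense PNA. Read-out: total peak GFP intensity.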

[4] = biological target: Ubiquitin carboxyl-terminal hydrolase 1 (Homo sapiens) (UniProt O94782); assay: Inhibitors of USP1/UAF1: Pilot qHTS (AID 504865); note: potency is the fitted concentration of half-maximal effect; nearly all actives have a fitted effect of over 35% in size
In short: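 Deubiquitinase activity followed as kinetic rhodamine fluorescence release from 150 nM Ub-Rho. 1 nM USP1/UAF1 with compound, after 15 min room-temperature preincubation, in HEPES pH 7.8 buffer containing TCEP, EDTA, BSA and Tween-20.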

[5] = biological target: Luciferin 4-monooxygenase (Photinus pyralis) (UniProt P08659); assay: Biochemical firefly luciferase enzyme assay for NPC (AID 624030);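 note: purified P. pyralis luciferase at 10 nM with luciferin and ATP substrate; 0% = DMSO and -100% = full luciferase inhibition by PTC124 control; nearly all actives have a fitted effect of over 70% in size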
In short: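 Counter-screen for direct inhibition of the luciferase enzyme by approved-drug library compounds, run at 10 nM enzyme in 50 mM Tris acetate (final). Luminescence was read within 5 min of enzyme-buffer addition and normalized to PTC124 versus DMSO (0%).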

[6] = S16 Schwann cell viability assay (CellTiter-Glo assay) (AID 624031);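 note: native untransfected S16 rat Schwann cells; cellular ATP luminescence as a viability measure; plate controls were DMSO-treated cells for no effect and cell-free wells for full effect; nearly all actives have a fitted effect of over 70% in size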
In short: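 Following overnight culture in 10% FBS DMEM, parental S16 rat Schwann cells are dosed for 24 h at 37 °C. Viability is read as CellTiter-Glo luminescence and expressed as % activity relative to DMSO (0%) and no-cell wells.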

[7] = S16 Schwann cell PMP22 intronic element firefly luciferase assay (AID 624032);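 note: plate controls were DMSO for no effect and PTC124 positive control mean for full effect; nearly all actives have a fitted effect of over 30% in size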
In short: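 Rat S16 Schwann cells stably carrying a PMP22 intronic element-driven Fluc reporter were seeded overnight, then exposed to compounds for 24 h at 37 °C. Luminescence was normalized to PTC124 (positive control) and DMSO (0% activity).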

[8] = S16 Schwann cell PMP22 intronic element beta-lactamase assay (AID 624044; calls by dose curve;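 note: 0% = DMSO and -100% = potassium clavulanate positive control; nearly all actives have a fitted effect of over 15% in size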)
In short: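 Rat S16 Schwann cells with beta-Lac driven by a PMP22 intronic element, compound-treated 24 h at 37 °C. LiveBLAzer FRET B/G read: 460 nm normalized to potassium clavulanate vs DMSO; 535 nm FRET as viability; concentration-effect curves classified.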

[9] = qHTS profiling for inhibitors of Plasmodium falciparum proliferation (AID 504749);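 note: 0% = DMSO vehicle and full inhibition = artemisinin control; nearly all actives have a fitted effect of over 60% in size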; conditions: P. falciparum in erythrocytes, SYBR Green DNA, 72 h, at 28.7 µM (top of the series)
In short: (§1)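 Parasite proliferation within erythrocytes, 72 h exposure. Endpoint: SYBR Green I fluorescence after overnight lysis at room temperature. Controls: 0.29 uM artemisinin, DMSO.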

3D7 = assay: as above; conditions: P. falciparum in erythrocytes, SYBR Green DNA, 72 h; series mostly up to 28.7 µM
In short: as §1

7G8 = assay: as above; conditions: P. falciparum in erythrocytes, SYBR Green DNA, 72 h; series mostly up to 28.7 µM
In short: as §1

AA1029 = assay: as above; conditions: P. falciparum in erythrocytes, SYBR Green DNA, 72 h; series mostly up to 28.7 µM
In short: as §1

AS120 = assay: as above; conditions: P. falciparum in erythrocytes, SYBR Green DNA, 72 h; series mostly up to 28.7 µM
In short: as §1

ATS189 = assay: as above; conditions: P. falciparum in erythrocytes, SYBR Green DNA, 72 h; series mostly up to 28.7 µM
In short: as §1

ATS95 = assay: as above; conditions: P. falciparum in erythrocytes, SYBR Green DNA, 72 h; series mostly up to 28.7 µM
In short: as §1

C2A = assay: as above; conditions: P. falciparum in erythrocytes, SYBR Green DNA, 72 h; series mostly up to 28.7 µM
In short: as §1

CP185 = assay: as above; conditions: P. falciparum in erythrocytes, SYBR Green DNA, 72 h; series mostly up to 28.7 µM
In short: as §1

CP191 = assay: as above; conditions: P. falciparum in erythrocytes, SYBR Green DNA, 72 h; series mostly up to 28.7 µM
In short: as §1

CP192 = assay: as above; conditions: P. falciparum in erythrocytes, SYBR Green DNA, 72 h; series mostly up to 28.7 µM
In short: as §1

CP194 = assay: as above; conditions: P. falciparum in erythrocytes, SYBR Green DNA, 72 h; series mostly up to 28.7 µM
In short: as §1

CP201 = assay: as above; conditions: P. falciparum in erythrocytes, SYBR Green DNA, 72 h; series mostly up to 28.7 µM
In short: as §1

CP203 = assay: as above; conditions: P. falciparum in erythrocytes, SYBR Green DNA, 72 h; series mostly up to 28.7 µM
In short: as §1

CP211 = assay: as above; conditions: P. falciparum in erythrocytes, SYBR Green DNA, 72 h; series mostly up to 28.7 µM
In short: as §1

CP217 = assay: as above; conditions: P. falciparum in erythrocytes, SYBR Green DNA, 72 h; series mostly up to 28.7 µM
In short: as §1

CP237 = assay: as above; conditions: P. falciparum in erythrocytes, SYBR Green DNA, 72 h; series mostly up to 28.7 µM
In short: as §1

CP238 = assay: as above; conditions: P. falciparum in erythrocytes, SYBR Green DNA, 72 h; series mostly up to 28.7 µM
In short: as §1

CP247 = assay: as above; conditions: P. falciparum in erythrocytes, SYBR Green DNA, 72 h; series mostly up to 28.7 µM
In short: as §1

CP252 = assay: as above; conditions: P. falciparum in erythrocytes, SYBR Green DNA, 72 h; series mostly up to 28.7 µM
In short: as §1

CP262 = assay: as above; conditions: P. falciparum in erythrocytes, SYBR Green DNA, 72 h; series mostly up to 28.7 µM
In short: as §1

CP265 = assay: as above; conditions: P. falciparum in erythrocytes, SYBR Green DNA, 72 h; series mostly up to 28.7 µM
In short: as §1

CP266 = assay: as above; conditions: P. falciparum in erythrocytes, SYBR Green DNA, 72 h; series mostly up to 28.7 µM
In short: as §1

CP268 = assay: as above; conditions: P. falciparum in erythrocytes, SYBR Green DNA, 72 h; series mostly up to 28.7 µM
In short: as §1

CP269 = assay: as above; conditions: P. falciparum in erythrocytes, SYBR Green DNA, 72 h; series mostly up to 28.7 µM
In short: as §1

CP286 = assay: as above; conditions: P. falciparum in erythrocytes, SYBR Green DNA, 72 h; series mostly up to 28.7 µM
In short: as §1

CP291 = assay: as above; conditions: P. falciparum in erythrocytes, SYBR Green DNA, 72 h; series mostly up to 28.7 µM
In short: as §1

CP297 = assay: as above; conditions: P. falciparum in erythrocytes, SYBR Green DNA, 72 h; series mostly up to 28.7 µM
In short: as §1

CP305 = assay: as above; conditions: P. falciparum in erythrocytes, SYBR Green DNA, 72 h; series mostly up to 28.7 µM
In short: as §1

CP315 = assay: as above; conditions: P. falciparum in erythrocytes, SYBR Green DNA, 72 h; series mostly up to 28.7 µM
In short: as §1

CP325 = assay: as above; conditions: P. falciparum in erythrocytes, SYBR Green DNA, 72 h; series mostly up to 28.7 µM
In short: as §1

CP329 = assay: as above; conditions: P. falciparum in erythrocytes, SYBR Green DNA, 72 h; series mostly up to 28.7 µM
In short: as §1

CP335 = assay: as above; conditions: P. falciparum in erythrocytes, SYBR Green DNA, 72 h; series mostly up to 28.7 µM
In short: as §1

DIV14 = assay: as above; conditions: P. falciparum in erythrocytes, SYBR Green DNA, 72 h; series mostly up to 28.7 µM
In short: as §1

DIV17 = assay: as above; conditions: P. falciparum in erythrocytes, SYBR Green DNA, 72 h; series mostly up to 28.7 µM
In short: as §1

DIV30 = assay: as above; conditions: P. falciparum in erythrocytes, SYBR Green DNA, 72 h; series mostly up to 28.7 µM
In short: as §1

Dd2 = assay: as above; conditions: P. falciparum in erythrocytes, SYBR Green DNA, 72 h; series mostly up to 28.7 µM
In short: as §1

ECU = assay: as above; conditions: P. falciparum in erythrocytes, SYBR Green DNA, 72 h; series mostly up to 28.7 µM
In short: as §1

FAB9 = assay: as above; conditions: P. falciparum in erythrocytes, SYBR Green DNA, 72 h; series mostly up to 28.7 µM
In short: as §1

GB4 = assay: as above; conditions: P. falciparum in erythrocytes, SYBR Green DNA, 72 h; series mostly up to 28.7 µM
In short: as §1

HB3 = assay: as above; conditions: P. falciparum in erythrocytes, SYBR Green DNA, 72 h; series mostly up to 28.7 µM
In short: as §1

ICS = assay: as above; conditions: P. falciparum in erythrocytes, SYBR Green DNA, 72 h; series mostly up to 28.7 µM
In short: as §1

JCK = assay: as above; conditions: P. falciparum in erythrocytes, SYBR Green DNA, 72 h; series mostly up to 28.7 µM
In short: as §1

N140 = assay: as above; conditions: P. falciparum in erythrocytes, SYBR Green DNA, 72 h; series mostly up to 28.7 µM
In short: as §1

P93_24 = assay: as above; conditions: P. falciparum in erythrocytes, SYBR Green DNA, 72 h; series mostly up to 28.7 µM
In short: as §1

P94_40 = assay: as above; conditions: P. falciparum in erythrocytes, SYBR Green DNA, 72 h; series mostly up to 28.7 µM
In short: as §1

PAD = assay: as above; conditions: P. falciparum in erythrocytes, SYBR Green DNA, 72 h; series mostly up to 28.7 µM
In short: as §1

PC15 = assay: as above; conditions: P. falciparum in erythrocytes, SYBR Green DNA, 72 h; series mostly up to 28.7 µM
In short: as §1

PC26 = assay: as above; conditions: P. falciparum in erythrocytes, SYBR Green DNA, 72 h; series mostly up to 28.7 µM
In short: as §1

PC49 = assay: as above; conditions: P. falciparum in erythrocytes, SYBR Green DNA, 72 h; series mostly up to 28.7 µM
In short: as §1

SC27B = assay: as above; conditions: P. falciparum in erythrocytes, SYBR Green DNA, 72 h; series mostly up to 28.7 µM
In short: as §1

Sequence of Ubiquitin carboxyl-terminal hydrolase 1 (Homo sapiens) (O94782 whole entry, looked up): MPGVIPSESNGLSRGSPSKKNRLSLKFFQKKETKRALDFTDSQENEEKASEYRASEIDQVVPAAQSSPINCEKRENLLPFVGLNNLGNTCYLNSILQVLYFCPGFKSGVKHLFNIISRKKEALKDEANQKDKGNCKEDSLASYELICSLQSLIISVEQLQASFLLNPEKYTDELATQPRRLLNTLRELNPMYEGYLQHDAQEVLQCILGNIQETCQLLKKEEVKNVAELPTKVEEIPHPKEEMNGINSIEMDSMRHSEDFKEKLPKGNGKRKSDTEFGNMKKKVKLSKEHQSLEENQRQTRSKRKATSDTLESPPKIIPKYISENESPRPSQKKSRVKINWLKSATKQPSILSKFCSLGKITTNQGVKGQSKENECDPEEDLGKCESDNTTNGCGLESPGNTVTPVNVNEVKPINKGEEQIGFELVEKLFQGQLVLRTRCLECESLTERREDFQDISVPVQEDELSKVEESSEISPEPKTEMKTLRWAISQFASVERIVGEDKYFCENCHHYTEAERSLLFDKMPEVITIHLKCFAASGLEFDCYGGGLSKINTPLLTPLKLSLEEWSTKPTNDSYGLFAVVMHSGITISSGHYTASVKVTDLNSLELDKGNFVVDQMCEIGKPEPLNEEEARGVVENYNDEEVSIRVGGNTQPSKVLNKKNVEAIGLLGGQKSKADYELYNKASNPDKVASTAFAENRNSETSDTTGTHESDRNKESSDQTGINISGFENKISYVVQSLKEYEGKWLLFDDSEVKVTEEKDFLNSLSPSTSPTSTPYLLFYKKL
Sequence of Cytochrome P450 3A4 (Homo sapiens) (P08684 whole entry, looked up): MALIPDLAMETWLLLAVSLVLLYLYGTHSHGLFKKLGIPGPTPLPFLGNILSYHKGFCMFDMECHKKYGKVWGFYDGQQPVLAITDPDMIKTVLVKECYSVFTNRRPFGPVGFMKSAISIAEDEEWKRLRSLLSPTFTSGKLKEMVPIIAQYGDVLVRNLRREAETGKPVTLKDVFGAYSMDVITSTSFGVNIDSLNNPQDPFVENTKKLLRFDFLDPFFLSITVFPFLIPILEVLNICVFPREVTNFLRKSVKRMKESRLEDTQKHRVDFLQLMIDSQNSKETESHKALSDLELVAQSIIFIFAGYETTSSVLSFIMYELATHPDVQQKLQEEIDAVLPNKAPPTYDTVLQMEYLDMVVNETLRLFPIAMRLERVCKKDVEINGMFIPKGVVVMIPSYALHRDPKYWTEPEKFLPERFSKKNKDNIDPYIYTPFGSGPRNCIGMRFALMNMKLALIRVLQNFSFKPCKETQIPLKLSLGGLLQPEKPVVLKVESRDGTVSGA
Sequence of Luciferin 4-monooxygenase (Photinus pyralis) (P08659 whole entry, looked up): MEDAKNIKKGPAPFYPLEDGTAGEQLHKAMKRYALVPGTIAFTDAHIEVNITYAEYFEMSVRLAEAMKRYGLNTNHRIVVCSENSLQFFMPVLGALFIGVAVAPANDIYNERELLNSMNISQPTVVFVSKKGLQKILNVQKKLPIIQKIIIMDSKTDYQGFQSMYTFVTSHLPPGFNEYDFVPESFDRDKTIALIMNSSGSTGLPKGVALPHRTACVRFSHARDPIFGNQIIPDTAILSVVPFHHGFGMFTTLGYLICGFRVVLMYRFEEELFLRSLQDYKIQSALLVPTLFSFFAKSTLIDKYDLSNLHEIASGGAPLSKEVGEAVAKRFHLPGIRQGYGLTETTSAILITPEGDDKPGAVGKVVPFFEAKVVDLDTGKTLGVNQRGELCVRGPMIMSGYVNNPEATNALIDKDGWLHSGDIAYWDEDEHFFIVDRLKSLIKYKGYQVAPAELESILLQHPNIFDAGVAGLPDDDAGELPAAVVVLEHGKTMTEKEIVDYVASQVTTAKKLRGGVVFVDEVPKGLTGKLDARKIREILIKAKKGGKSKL

CCC(C)C1NC(=O)C(CCNCS(=O)(=O)O)NC(=O)C(NC(=O)C(CCNCS(=O)(=O)O)NC(=O)C(NC(=O)C(CCNCS(=O)(=O)O)NC(=O)CCCCC(C)C)C(C)O)CCNC(=O)C(C(C)O)NC(=O)C(CCNCS(=O)(=O)O)NC(=O)C(CCNCS(=O)(=O)O)NC(=O)C(C(C)CC)NC1=O (stereo not given) ({Heptanoyl(6-Me)}-[ξDab(CH2SO3H)]T[ξDab(CH2SO3H)][Dab][ξDab(CH2SO3H)]II[ξDab(CH2SO3H)][ξDab(CH2SO3H)]T; lactam 4-C; configuration not given here)
inactive: Potency [1] | outcome [2] | outcome [3] | Potency [5] | Potency [6] | Potency [7] | Potency [8] | activity, negative = inhibition ([9]; parasite line A) -19.4% | activity, negative = inhibition ([9]; parasite line B) 8.48% | Potency (3D7) | Potency (7G8) | Potency (AA1029) | Potency (AS120) | Potency (ATS189) | Potency (ATS95) | Potency (C2A) | Potency (CP185) | Potency (CP191) | Potency (CP192) | Potency (CP194) | Potency (CP201) | Potency (CP203) | Potency (CP211) | Potency (CP217) | Potency (CP237) | Potency (CP238) | Potency (CP247) | Potency (CP252) | Potency (CP262) | Potency (CP265) | Potency (CP266) | Potency (CP268) | Potency (CP269) | Potency (CP286) | Potency (CP291) | Potency (CP297) | Potency (CP305) | Potency (CP315) | Potency (CP325) | Potency (CP329) | Potency (CP335) | Potency (DIV14) | Potency (DIV17) | Potency (DIV30) | Potency (Dd2) | Potency (ECU) | Potency (FAB9) | Potency (GB4) | Potency (HB3) | Potency (ICS) | Potency (JCK) | Potency (N140) | Potency (P93_24) | Potency (P94_40) | Potency (PAD) | Potency (PC15) | Potency (PC26) | Potency (PC49) | Potency (SC27B)
active: Potency [4] 44.7 µM

— PubChem BioAssay (NCATS)
